# Laboratory results published in PubChem BioAssay AID1159580 (chemical genetic matrix, 2015).
# In all, about 5,500 compounds went through this assay and about 2,000 (36%) were called active. Roughly 18% stayed inconclusive and do not appear here. The list shows a part of the results. Unmarked numbers belong to inactive results. Rule as the data show it: active = normalized growth mostly below about 0.91 (no sharp cut-off); inconclusive = no clear call, values can overlap the other calls; inactive = mostly above about 0.92.
# Test: chemical genetic growth profiling, strain panel (AID 1159580);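 also: tested at 20 µM; growth read once vehicle control cultures reached saturation at 30 °C; 1 = growth at the plate median or of vehicle wells; lower values mean less growth of the strain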
# Details: growth OD
# [1] = S. cerevisiae deletion strains, locus YAL013W, strain DEP1, active compounds read low
# [2] = S. cerevisiae deletion strains, locus YAL040C, strain CLN3, active compounds read low
# [3] = S. cerevisiae deletion strains, locus YCL061C, strain MRC1 (second series), active compounds read low
# [4] = S. cerevisiae deletion strains, locus YDR363W, strain ESC2, active compounds read low
# [5] = S. cerevisiae deletion strains, locus YER002W, strain NOP16, active compounds read low
# [6] = S. cerevisiae deletion strains, locus YNL153C, strain GIM3, active compounds read low
# [7] = S. cerevisiae deletion strains, locus YNL175C, strain NOP13, active compounds read low
# [8] = S. cerevisiae deletion strains, locus YNL197C, strain WHI3, active compounds read low
# [9] = S. cerevisiae deletion strains, locus YNL224C, strain SQS1, active compounds read low
# [10] = S. cerevisiae deletion strains, locus YOR083W, strain WHI5 (second series), active compounds read low
# [11] = S. cerevisiae deletion strains, locus YPL055C, strain LGE1, active compounds read low
# [12] = S. cerevisiae deletion strains, locus YPL241C, strain CIN2, active compounds read low
# [13] = S. cerevisiae deletion strains, locus YJR075W, strain HOC1, active compounds read low
# [14] = S. cerevisiae deletion strains, locus YMR307W, strain GAS1, active compounds read low
# [15] = S. cerevisiae deletion strains, locus YDR150W, strain NUM1, active compounds read low
# [16] = S. cerevisiae deletion strains, locus YGR078C, strain PAC10, active compounds read low
# [17] = S. cerevisiae deletion strains, locus YNL322C, strain KRE1, active compounds read low
# [18] = S. cerevisiae deletion strains, locus YHR030C, strain SLT2, active compounds read low
compound,measurement,setting,value
N#Cc1c(-c2ccccc2)no[n+]1[O-],normalized growth,[1],0.942
same,normalized growth,[2],0.674 (active)
same,normalized growth,[3],0.995
same,normalized growth,[4],1
same,normalized growth,[5],0.85 (active)
same,normalized growth,[6],0.515 (active)
same,normalized growth,[7],0.774 (active)
same,normalized growth,[8],0.902
same,normalized growth,[9],0.926
same,normalized growth,[10],0.253 (active)
same,normalized growth,[11],0.953
same,normalized growth,[12],1
Cc1ccc(O)c(N=Nc2ccccc2)n1,normalized growth,[2],0.96
same,normalized growth,[3],0.934 (active)
same,normalized growth,[4],0.896
same,normalized growth,[5],1.03
same,normalized growth,[13],0.855 (active)
same,normalized growth,[14],0.984
same,normalized growth,[7],0.985
same,normalized growth,[8],0.977
same,normalized growth,[9],0.993
same,normalized growth,[10],0.738 (active)
same,normalized growth,[11],0.425 (active)
NC1CCN(c2cccc(Cl)n2)CC1,normalized growth,[2],1.01
same,normalized growth,[3],1
same,normalized growth,[15],1.01
same,normalized growth,[4],1.01
same,normalized growth,[5],0.991
same,normalized growth,[16],1.01
same,normalized growth,[14],1.02
same,normalized growth,"S. cerevisiae deletion strains, locus YNL128W, strain TEP1, active compounds read low",1.01
same,normalized growth,[7],0.991
same,normalized growth,[8],1
same,normalized growth,[9],1.01
same,normalized growth,[17],0.984
same,normalized growth,[10],0.991
same,normalized growth,[12],1
CN1CCN(C(c2ccccc2)c2ccc(Cl)cc2)CC1 (stereo not drawn),normalized growth,[18],0.974
same,normalized growth,"S. cerevisiae deletion strains, locus YHR079C, strain IRE1, active compounds read low",0.986
same,normalized growth,"S. cerevisiae deletion strains, locus YJL095W, strain BCK1, active compounds read low",0.974
same,normalized growth,"S. cerevisiae deletion strains, locus YJR066W, strain TOR1, active compounds read low",0.979
same,normalized growth,"S. cerevisiae deletion strains, locus YLR113W, strain HOG1, active compounds read low",0.962
same,normalized growth,"S. cerevisiae deletion strains, locus YNL183C, strain NPR1, active compounds read low",0.914
same,normalized growth,"S. cerevisiae deletion strains, locus YOR231W, strain MKK1, active compounds read low",0.981
same,normalized growth,"S. cerevisiae deletion strains, locus YPL256C, strain CLN2, active compounds read low",0.951
CC(C)(C)OC(=O)N1CCN(Cc2ccccc2)CC1,normalized growth,[1],1
same,normalized growth,"S. cerevisiae deletion strains, locus YBR229C, strain ROT2, active compounds read low",1
same,normalized growth,"S. cerevisiae deletion strains, locus YDL101C, strain DUN1, active compounds read low",1.02
same,normalized growth,[15],1.03
same,normalized growth,"S. cerevisiae deletion strains, locus YEL061C, strain CIN8, active compounds read low",0.98
same,normalized growth,[16],0.999
same,normalized growth,"S. cerevisiae deletion strains, locus YGR229C, strain SMI1, active compounds read low",1.02
same,normalized growth,[18],1.08
same,normalized growth,"S. cerevisiae deletion strains, locus YHR087W, strain rtc3, active compounds read low",0.991
same,normalized growth,"S. cerevisiae deletion strains, locus YJR043C, strain POL32, active compounds read low",0.998
same,normalized growth,[13],1
same,normalized growth,"S. cerevisiae deletion strains, locus YKL190W, strain CNB1, active compounds read low",1.01
same,normalized growth,"S. cerevisiae deletion strains, locus YLR039C, strain RIC1, active compounds read low",0.967
same,normalized growth,"S. cerevisiae deletion strains, locus YLR058C, strain SHM2 (second series), active compounds read low",0.986
same,normalized growth,"S. cerevisiae deletion strains, locus YLR085C, strain ARP6, active compounds read low",0.997
same,normalized growth,"S. cerevisiae deletion strains, locus YLR262C, strain YPT6, active compounds read low",1.04
same,normalized growth,"S. cerevisiae deletion strains, locus YML094W, strain GIM5, active compounds read low",0.989
same,normalized growth,"S. cerevisiae deletion strains, locus YMR219W, strain ESC1, active compounds read low",0.994
same,normalized growth,"S. cerevisiae deletion strains, locus YMR263W, strain SAP30, active compounds read low",1.01
same,normalized growth,[6],1
same,normalized growth,"S. cerevisiae deletion strains, locus YNL298W, strain CLA4 (second series), active compounds read low",1.01
same,normalized growth,[17],1
same,normalized growth,"S. cerevisiae deletion strains, locus YNR030W, strain Alg12, active compounds read low",0.992
same,normalized growth,"S. cerevisiae deletion strains, locus YOL006C, strain TOP1, active compounds read low",1.08
same,normalized growth,[11],1.03
same,normalized growth,[12],1.01
same,normalized growth,"S. cerevisiae deletion strains, locus YPR135W, strain CTF4, active compounds read low",1.04
same,normalized growth,"S. cerevisiae strains, strain wild type, active compounds read low",1.02
